CHRM1 antagonist: human CHRM1 antagonism; CHO-K1 hM1, Fluo-8 calcium fluorescence, ACh EC80 antagonist; AID 588852; inhibition, % at 3 µM; hit rate 1.3% among 360,000;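 active means percent inhibition above its own plate's cutoff, namely the mean of that plate's compound wells plus 3 SD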;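 further: peak over basal fluorescence ratio during 140 s after agonist addition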
Target sequence (P11229 whole entry, looked up): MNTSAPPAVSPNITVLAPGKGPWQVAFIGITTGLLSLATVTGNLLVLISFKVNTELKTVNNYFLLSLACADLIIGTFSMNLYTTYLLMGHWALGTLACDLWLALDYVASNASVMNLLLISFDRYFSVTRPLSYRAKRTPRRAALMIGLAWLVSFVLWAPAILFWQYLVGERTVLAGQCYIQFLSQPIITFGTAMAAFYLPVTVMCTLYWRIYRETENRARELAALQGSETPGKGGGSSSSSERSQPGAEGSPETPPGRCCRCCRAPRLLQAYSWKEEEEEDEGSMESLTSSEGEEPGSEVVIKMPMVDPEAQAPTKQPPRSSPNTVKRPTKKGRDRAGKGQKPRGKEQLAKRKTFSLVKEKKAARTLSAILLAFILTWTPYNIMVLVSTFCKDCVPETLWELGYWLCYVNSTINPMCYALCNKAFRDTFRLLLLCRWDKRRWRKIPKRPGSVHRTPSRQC
CHRM1 agonist: human M1 muscarinic receptor agonism; hit rate 0.33% among 360,000; AID 588814; activation, % at 3 µM; CHO-K1 hM1, Fluo-8 calcium fluorescence, agonist mode; 0% DMSO, 100% acetylcholine EC100;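 active means activation above the run's mean compound activation plus 3 SD, cut at about 16% in these data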;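 further: peak over basal fluorescence ratio within a 140 s kinetic read after compound addition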
M1 PAM: human CHRM1 positive allosteric modulation; activation, % at 3 µM; hit rate 0.088% among 360,000; P11229; AID 588819; CHO-K1 hM1, Fluo-8 calcium fluorescence, ACh EC20; 0% = ACh EC20, 100% = maximal ACh; in the data active means activation above about 19%, passing the limit was not always enough
CHO-K1 Ca antag: counter-screen for M1 antagonists: effect in parental CHO-K1 cells; ATP-induced calcium, Fluo-8 fluorescence; inhibition, % at 3 µM; hit rate 0.6% among 360,000;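 active means inhibition above a per-plate cutoff, the plate's mean sample inhibition plus 3 SD, cut at about 24% in these data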
M1 ag parental: nonselective activator or artifact in parental CHO-K1 cells; Fluo-8 calcium fluorescence; scaled to maximal ATP response, vehicle zero; activation, % at 3 µM; hit rate 0.48% among 360,000; in the data active means activation above about 15%;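 further: untransfected CHO-K1 host cells lacking M1 receptor as counterscreen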
CHO-K1 Ca PAM: counter-screen for M1 PAMs: effect in parental CHO-K1 cells; ATP EC20, Fluo-8 calcium fluorescence; 0% at ATP EC20, 100% at ATP max; activation, % at 3 µM; hit rate 0.02% among 360,000;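 active means activation above the run cutoff, the mean activation of all test compounds plus 3 SD, cut at about 40% in these data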;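 further: peak over basal fluorescence ratio in a 140 s read after ATP addition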
Hits are given with their value; – = inactive; · = not tested or not shown. In the library only some 2.3% were active in any assay of this set; here they are far more common.

SMILES | CHRM1 antagonist | CHRM1 agonist | M1 PAM | CHO-K1 Ca antag | M1 ag parental | CHO-K1 Ca PAM
NC(=O)c1nsc(C(=O)N(c2ccccc2)C(C(=O)NCc2ccc(F)cc2)c2ccc(O)cc2)c1N (stereo not given) | 26.9 | – | – | – | – | –
CCc1ccc(CN2CCC(n3nccc3NC(=O)Cc3ccccc3)CC2)o1 | – | – | – | – | – | –
COc1ccccc1C(c1nnnn1C(C)C)N1CCN(C(=O)c2ccco2)CC1 (stereo not given) | – | – | – | – | – | –
CCN(CC(=O)Nc1c(F)cccc1F)C(=O)CC1CCCCC1 | – | – | – | – | – | –
OC(CNC1Cc2ccccc2C1)c1ccccc1 (stereo not given) | – | 16.1 | – | – | – | –
COc1ccc(C)cc1S(=O)(=O)N1CCN(C)CC1c1ccccc1 (stereo not given) | – | – | – | – | – | –
CC(=O)c1ccc(N2CCN(S(=O)(=O)c3c(C)[nH]c(C)c3C(=O)N3CCCC3)CC2)cc1 | – | – | – | – | – | –
COc1ccc(C(=O)N2CCN(S(=O)(=O)c3ccc(F)cc3)CC2)cc1OC | – | – | – | – | 20 | –
N#Cc1ccccc1CSc1nc2ccc(NC(=O)c3ccccc3C(=O)O)cc2s1 | – | – | – | 31.2 | – | –
CC(CN(C)C)CN1c2ccccc2Sc2ccccc21 (stereo not given) | 101 | – | – | – | – | –
COc1cc(-c2nc3ccccn3c2NCC2CCCO2)ccc1O (stereo not given) | 24.1 | – | – | – | – | –
COC(=O)CCN(C(=O)c1ccc(N2CCCCC2)c([N+](=O)[O-])c1)c1ccccn1 | – | – | – | – | 20 | –
O=C(C[n+]1cc(-c2ccccc2)n2c1CCCCC2)c1ccc(Cl)cc1 | – | – | – | – | – | –
CC(C)N(Cc1ccccc1)C(=O)CN1C(=O)COc2ccc(S(=O)(=O)N3CCCCCC3)cc21 | – | – | – | – | 16 | –
O=C(C1CC1)N1CCN(c2ccc(O)cc2)CC1 | – | – | – | – | – | –
Cc1ccc(Cn2nc(C)c(NC(=O)CCCn3nc(C)c([N+](=O)[O-])c3C)c2C)cc1 | – | – | – | – | – | –
CC(=O)Nc1ccc(S(=O)(=O)N2CCN(CC(O)COc3ccc4ccccc4c3)CC2)cc1 (stereo not given) | 34.1 | – | – | – | – | –
CCc1nc2ccc(C(=O)N3CCCC(C(N)=O)C3)cn2c1N(CCC(C)C)CCN(C)C (stereo not given) | – | – | – | – | – | –
CCS(=O)(=O)c1ccc(O)c(NC(=O)COc2ccc(OC)cc2)c1 | – | – | – | – | – | –
Cn1c(=O)c(C(=O)COc2ccc(C#N)cc2)c(N)n(Cc2ccccc2)c1=O | – | 28.0 | – | – | 33.8 | –
Cc1nc2nc(SCC(=O)NCCCN3CCCC(C)C3)nn2c(C)c1Cc1ccccc1Cl (stereo not given) | 63.2 | – | – | – | – | –
CCN(CC)CCNC(=O)c1cc(S(=O)(=O)N2CCc3ccccc32)cn1C | – | – | – | – | – | –
CCOc1ccc(C(=O)NC2CC3CCCC(C2)N3CC(C)C)cc1 (stereo not given) | 40 | – | – | – | – | –
COc1ccc(C(=O)C2CCCN(C(=O)Cn3cncn3)C2)cc1OC (stereo not given) | – | – | – | – | – | –
COC(=O)c1ccccc1NC(=O)CSc1nnnn1CC(=O)O | – | – | – | – | – | –
SMILES | CHRM1 antagonist | CHRM1 agonist | M1 PAM | CHO-K1 Ca antag | M1 ag parental | CHO-K1 Ca PAM
Clc1ccc(C[n+]2cc(-c3ccccc3)n3c2CCCCC3)c(Cl)c1 | – | – | – | – | – | –
O=C1C(Cc2ccccc2O)NC(=S)N1c1ccccc1 (stereo not given) | – | – | – | – | – | –
CCCCNC(=O)C1c2ccccc2OCC(=O)N1CC(F)(F)F (stereo not given) | · | · | · | – | – | –
O=C(C[C@H]1C[C@H](C(=O)N2CCCCC2)[C@@]2(CCc3ccccc3)c3[nH]c4ccc(Cl)cc4c3CCN2C1=O)NCCC1=CCCCC1 | – | – | – | 26 | – | –
Cc1cccc(C)c1NC(=O)N1CCC(c2nc3ccccc3o2)CC1 | 28 | – | – | – | – | –
COc1ccc(NC(=O)CN2CCN(c3ccccc3)CC2)cc1 | – | – | – | – | – | –
CC(/C=N/NC(=O)CCn1nnc2ccccc21)=C\c1ccccc1 | – | – | – | – | – | –
COc1ccc(-c2noc(CCC(=O)N3CCN(c4cccc(F)c4)CC3)n2)cc1 | – | – | – | – | – | –
C=CCn1c(SC)nnc1-c1ccc2ncccc2c1 | – | – | – | – | 16.9 | –
Cc1cccc(CC(=O)Nc2ccc(C(=O)N3CCOCC3)cc2)c1 | – | – | – | – | – | –
O=C1C(=O)N(CCCN2CCOCC2)C(c2ccc(Cl)cc2)/C1=C(/O)c1ccc(F)cc1 (stereo not given) | – | – | – | – | – | –

Source: PubChem BioAssay
